Here are results for 7 molecules from PubChem BioAssay (NCI).

About 83,000 compounds went through this panel and 20% of them were active in at least one assay; those are over-represented in the sample as a whole.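 Compound tested at a single concentration for 48 hours in 96-well plates; a percent growth value below 10 was scored as active.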 Unmarked numbers belong to inactive results. The source made the active and inactive calls.

Among the test systems are NCI-H23 lung; NCI-H226 lung; NCI-H322M lung; HOP-62 NSCLC; NCI-H460 lung; HOP-92 NSCLC; NCI-H522 lung; A549/ATCC NSCLC; 786-0 renal; COLO 205 colon; DU-145 prostate; K-562 leukemia; MALME-3M melanoma; MDA-MB-231 breast; RXF 393 renal; SF-268 CNS; SF-295 CNS; SF-539 CNS; UACC-257 melanoma; M14 melanoma.
Common to all, as to assay: NCI-60 one-dose screen, 48 h (100 = growth as untreated, 0 = no growth, -100 = all killed)
What all share (settings): 10 µM unless noted

Consider `COc1cccc(C2C(C#N)=C(N)Oc3c2ccc2ccccc32)c1` (stereo not given), for which the growth in the experiment with NCI-H23 lung was 28.4%; in the experiment on NCI-H226 lung it was 47.1%; in the experiment with NCI-H322M lung, 41.7%; in the experiment with HOP-62 NSCLC it was 39.6%; with NCI-H460 lung it was 8.32% (active); in the experiment on HOP-92 NSCLC, 46.5%. Besides, the growth with NCI-H522 lung was 7.11% (active); in the experiment on A549/ATCC NSCLC it was 26.2%; in the experiment with 786-0 renal, 20.6%; in the experiment on COLO 205 colon it was -41.8% (active); in the experiment on DU-145 prostate, 16.9%; in the experiment with K-562 leukemia it was 6.44% (active). The growth in the experiment with MALME-3M melanoma was 54.4%; in the experiment with MDA-MB-231 breast it was 24.2%; in the experiment with RXF 393 renal, 40.7%; in the experiment with SF-268 CNS, 30.9%; with SF-295 CNS, 23.5%; in the experiment on SF-539 CNS, -12% (active). For the same molecule, the growth was 82% in the experiment on UACC-257 melanoma and 9.7% (active) with M14 melanoma.
Consider `CCC(=C(c1ccc(OCCN(CC)CC)cc1)c1ccc(OCCN(CC)CC)cc1)c1ccc(Cl)cc1`, for which the growth was 68.7% with NCI-H23 lung; 109% in the experiment on NCI-H226 lung; -8.03% (active) in the experiment on NCI-H322M lung; -27% (active) with HOP-62 NSCLC; -81.4% (active) in the experiment with NCI-H460 lung; 33.5% with HOP-92 NSCLC. Further, the growth was -39.4% (active) in the experiment on NCI-H522 lung; -75% (active) in the experiment on A549/ATCC NSCLC; -95.4% (active) in the experiment with 786-0 renal; -69% (active) with COLO 205 colon; -19.7% (active) in the experiment with DU-145 prostate; 0.499% (active) in the experiment with K-562 leukemia. Moreover, the growth was -81.4% (active) with MALME-3M melanoma; -81.7% (active) in the experiment on MDA-MB-231 breast; -54.3% (active) in the experiment on RXF 393 renal; -4.01% (active) in the experiment with SF-268 CNS; -68.5% (active) in the experiment on SF-295 CNS; -90.3% (active) in the experiment with SF-539 CNS. Also, the results for the growth in the experiment with UACC-257 melanoma and in the experiment with M14 melanoma were -65% (active) and -79% (active), respectively.
For `CC1(C)CC[C@]2(CO)CC[C@]3(C)[C@H](CC[C@@H]4[C@@]5(C)CC[C@H](O)C(C)(C)[C@@H]5CC[C@]43C)[C@H]2[C@H]1O`, the growth in the experiment with NCI-H23 lung was 87.1%; in the experiment on NCI-H226 lung, 79.1%; in the experiment on NCI-H322M lung, 69.2%; with HOP-62 NSCLC, 54.6%; with NCI-H460 lung it was 21%; in the experiment on HOP-92 NSCLC it was 105%. For the same molecule, the growth with NCI-H522 lung is 84.8%; in the experiment with A549/ATCC NSCLC it was 56.8%; in the experiment on 786-0 renal it was 79.3%; in the experiment with COLO 205 colon, 93.8%; in the experiment on DU-145 prostate it was 77.7%; in the experiment with K-562 leukemia, 83.9%. Further, the growth in the experiment on MALME-3M melanoma was 78.1%; in the experiment with MDA-MB-231 breast, 26.5%; in the experiment on RXF 393 renal, 61.1%; with SF-268 CNS, 83.7%; with SF-295 CNS it was 86.4%; in the experiment on SF-539 CNS, 12.8%. Besides, the growth was 104% in the experiment with UACC-257 melanoma and 99.7% in the experiment with M14 melanoma.
Regarding `CCCCCCCC/C=C\CCCCCCCCOc1ccc(CC(=O)NCC[N+]2(C)CCCC2)cc1`, the growth in the experiment with NCI-H23 lung is 58.7%; in the experiment with NCI-H226 lung it was 66.4%; in the experiment with NCI-H322M lung, 88.5%; with HOP-62 NSCLC it was 22.5%; with NCI-H460 lung, 25.3%; with HOP-92 NSCLC, 57.4%. Moreover, the growth with NCI-H522 lung is 48.7%; with A549/ATCC NSCLC, 73.7%; in the experiment with 786-0 renal it was 48.6%; in the experiment with COLO 205 colon, -74.1% (active); with DU-145 prostate it was 78.4%; with K-562 leukemia, 41.6%. Further, the growth is 66% with MALME-3M melanoma; 59.8% in the experiment on MDA-MB-231 breast; -45.3% (active) with RXF 393 renal; 62.8% in the experiment with SF-268 CNS; 74.8% with SF-295 CNS; 65.4% in the experiment with SF-539 CNS. Further, the growth in the experiment with UACC-257 melanoma is 77.3%; in the experiment with M14 melanoma, 71.4%.
For the molecule `C=C1CC[C@@H]2[C@](C)(COC(C)=O)[C@H](OC(C)=O)CC[C@@]2(C)[C@@H]1CC(Nc1ccc(S(=O)(=O)Nc2nccc(C)n2)cc1)C1=CCOC1=O` (stereo not given in full), the growth was 48.4% with NCI-H23 lung; -12.1% (active) with NCI-H226 lung; 64.8% with NCI-H322M lung; 156% in the experiment on HOP-62 NSCLC; 46.9% in the experiment on NCI-H460 lung; 71.6% with HOP-92 NSCLC. Moreover, the growth with NCI-H522 lung is -50.6% (active); with A549/ATCC NSCLC, 63.4%; with 786-0 renal, 32.5%; in the experiment with COLO 205 colon it was 9.64% (active); in the experiment on DU-145 prostate it was 38.5%; with K-562 leukemia, 3.62% (active). Further, the growth in the experiment on MALME-3M melanoma is -0.704% (active); in the experiment with MDA-MB-231 breast, 13.3%; with RXF 393 renal, -38.3% (active); in the experiment on SF-268 CNS, 43.2%; in the experiment with SF-295 CNS, 78.6%; in the experiment on SF-539 CNS, -62.7% (active). The growth in the experiment with UACC-257 melanoma is 48.5%; in the experiment with M14 melanoma it was 11.2%.
Regarding `COc1cc(OCc2cccc(-c3ccccc3)c2C)cc(OC)c1CN1CCCCC1C(=O)NCCOCCOCCN` (stereo not given), the growth is 86.8% in the experiment on NCI-H23 lung; 86.4% with NCI-H226 lung; 89.6% in the experiment on NCI-H322M lung; 89.8% in the experiment on HOP-62 NSCLC; 41.8% with NCI-H460 lung; 46.4% with HOP-92 NSCLC. The growth in the experiment on NCI-H522 lung was 93.3%; in the experiment with A549/ATCC NSCLC, 70.6%; with 786-0 renal it was 90.8%; in the experiment on COLO 205 colon, 20%; in the experiment on DU-145 prostate, 65.7%; in the experiment with K-562 leukemia, -19.8% (active). Also, the growth in the experiment on MALME-3M melanoma is 54.1%; in the experiment on MDA-MB-231 breast, 57.5%; in the experiment with RXF 393 renal, 59%; in the experiment with SF-268 CNS, 87%; in the experiment on SF-295 CNS it was 89.3%; with SF-539 CNS, 87.7%. Further, the growth in the experiment with UACC-257 melanoma was 99.7%; in the experiment on M14 melanoma it was -27.5% (active).
Regarding `Cc1ccc(C23CCC(=O)N2CCc2cncn23)cc1` (stereo not given), the growth with NCI-H23 lung is 97.4%; in the experiment with NCI-H226 lung, 96.2%; in the experiment with NCI-H322M lung, 99.3%; in the experiment on HOP-62 NSCLC it was 94.8%; with NCI-H460 lung it was 110%; in the experiment with HOP-92 NSCLC, 87.2%. Besides, the growth was 87.9% with NCI-H522 lung; 96.7% in the experiment with A549/ATCC NSCLC; 108% in the experiment on 786-0 renal; 98.6% in the experiment with COLO 205 colon; 105% in the experiment with DU-145 prostate; 112% in the experiment with K-562 leukemia. The growth was 109% with MALME-3M melanoma; 113% in the experiment on MDA-MB-231 breast; 87% with RXF 393 renal; 114% with SF-268 CNS; 102% with SF-295 CNS; 101% in the experiment with SF-539 CNS. Also, the growth in the experiment on UACC-257 melanoma is 100%; in the experiment with M14 melanoma it was 101%.
